According to PubChem BioAssay:
Inconclusive results are not listed. Activity calls are given as the source filed them. Unless noted, the limit is not given here; nearly all actives have AC50 up to about 23 µM.

test: growth inhibition of DIPG glioma cells, dose response, cell-based, SU-DIPG-XVII, MIPE5.0, CellTiter-Glo, qHTS (AID 1347060; cut-off not given, nearly all actives have AC50 up to about 26 µM;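 as to AC50: cells exposed to compound for 48 hours before viability readout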); settings: SU-DIPG-XVII viability, CellTiter-Glo ATP luminescence

Row | SMILES | AC50 | outcome
1 | CCN(CC)CCNC(=O)c1c(C)[nH]c(/C=C2/C(=O)Nc3ccc(-c4csc(-c5ccccc5)n4)cc32)c1C | 3.32 µM (active) | 
2 | C[C@@H]1CC(=O)Nc2cccc(-c3cnn(C(C)(C)C)c3)c2N1 |  | inactive
3 | Cc1c(CN2CCC(Nc3ncnc4sc(CC(F)(F)F)cc34)CC2)ccc2c1cc(C#N)n2Cc1cn[nH]c1 | 20.9 µM (active) | 
4 | CC(=O)c1cnc2ccc(-c3cc(Cl)c(O)c(Cl)c3)nc2c1NC1CCC(CN(C)C)CC1 (stereo not given) | 0.191 µM (active) | 
5 | O=c1sn(-c2cccc3ccccc23)c(=O)n1Cc1ccccc1 | 23.5 µM (active) | 
6 | Nc1ccc(/C=C/C(=O)NCc2cc3cc(-c4ccc(C(=O)N5CCC(F)(F)CC5)cc4)cc(-c4ccc(F)cc4)c3o2)cn1 | 0.105 µM (active) | 
7 | Cc1cn(CCN2CCN(c3ccccc3-c3cc(C#N)cc(C(=O)NCCCN4CCCC4)c3)CC2)c2ccccc12 | 8.33 µM (active) | 
8 | CN(C)C1CCN(C(=O)c2ccc(NC(=O)Nc3ccc(-c4nc(N5CCOCC5)nc(N5CCOCC5)n4)cc3)cc2)CC1 | 0.332 µM (active) | 
9 | CCOC(=N)c1nc2ccc3ncnc(Nc4cc(F)c(F)cc4Cl)c3c2s1 | 16.6 µM (active) | 
10 | O=C(NOCCO)c1ccc2cncn2c1Nc1ccc(I)cc1F | 0.148 µM (active) | 
11 | Cn1nccc1Nc1nccc(-c2ccn([C@H](CO)c3ccc(Cl)c(F)c3)c(=O)c2)n1 | 18.6 µM (active) | 
12 | CCc1cc2c(c(OCC(F)(F)F)c(C(=O)NC3CCN(C(=O)CO)CC3)n2C)c(=O)n1CC(=O)c1ccccc1 |  | inactive
13 | O=C(NCc1ccc(S(=O)(=O)c2cccc(C(F)(F)F)c2)cc1)c1cnc2[nH]ncc2c1 | 0.0263 µM (active) | 
14 | C=C1C(=O)O[C@@H]2[C@H]3C(C)=CC[C@@]34O[C@@]4(C)CC[C@@H]12 | 11.8 µM (active) | 
15 | COc1cc(C(=O)O)ccc1NC(=O)[C@@H]1N[C@@H](CC(C)(C)C)[C@](C#N)(c2ccc(Cl)cc2F)[C@H]1c1cccc(Cl)c1F | 6.61 µM (active) | 
16 | CN1C/C=C/CCOc2cccc(c2)-c2ccnc(n2)Nc2cccc(c2)C1 | 0.0833 µM (active) | 
17 | Nc1nc2cc(-c3ccc4ncc(C(=O)N5CCOCC5)n4c3)ccc2o1 | 18.6 µM (active) | 
18 | CNS(=O)(=O)Nc1nccc(Cc2c(C)c3ccc(Oc4ncccn4)cc3oc2=O)c1F | 1.48 µM (active) | 
19 | COc1ccc(-c2cc(C(O)C3CCCCN3)c3ccccc3n2)cc1 (stereo not given) | 20.9 µM (active) | 
20 | Cc1ccc(NC(=O)c2ccc3c(c2)OCCO3)cc1NC(=O)c1ccc2nc(OCCN3CCCC3)ccc2c1 | 0.129 µM (active) | 
21 | O=C(CCCc1ccc2cccnc2n1)NCc1cc(-c2ccc(F)c(C(F)(F)F)c2)no1 |  | inactive
22 | Cc1ccc(S(=O)(=O)Nc2cc(-c3ccc(C#N)s3)ccc2C)cc1 | 0.0468 µM (active) | 
23 | Nc1nc(N)c2nc(-c3cccc(Cl)c3)c(N)nc2n1 | 1.32 µM (active) | 
24 | O=c1cc(N2CCOCC2)oc2c(-c3ccc4c(c3)OCCO4)csc12 | 5.25 µM (active) | 
25 | COc1cc(OC)c(/C=C/S(=O)(=O)Cc2ccc(OC)c(OP(=O)(O)O)c2)c(OC)c1 | 0.0417 µM (active) | 
26 | Cc1cc(C(=O)Nc2cc(Nc3ccc4c(/C=C/c5ccccn5)n[nH]c4c3)ccc2F)n(C)n1 | 8.33 µM (active) | 

test: growth inhibition of DIPG glioma cells, dose response, cell-based, SU-DIPG-XIII, MIPE5.0, CellTiter-Glo, qHTS (AID 1347064); settings: SU-DIPG-XIII viability, CellTiter-Glo ATP luminescence;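 as to AC50: cells exposed to compound for 48 hours before the viability read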

Row | SMILES | AC50 | outcome
27 | O=C(NOCCO)c1cc(CN2OCCCC2=O)c(F)c(F)c1Nc1ccc(I)cc1F | 0.148 µM (active) | 
28 | CC(C)NC(=O)C1CCC(n2c(NC(=O)c3ccc(F)cc3)nc3ccc(CN4CCC(C(C)(C)O)CC4)cc32)CC1 (stereo not given) | 7.23 µM (active) | 
29 | COc1cccc2c1c(O)c(C(=O)N(C)c1ccc(C(F)(F)F)cc1)c(=O)n2C |  | inactive
30 | COCCNCc1ccc(-c2cc3nccc(Oc4ccc(NC(=O)C5(C(=O)Nc6ccc(F)cc6)CC5)cc4F)c3s2)nc1 | 5.25 µM (active) | 
31 | CC1Oc2cc(cnc2N)-c2c(nn(C)c2C#N)CN(C)C(=O)c2ccc(F)cc21 (stereo not given) | 6.61 µM (active) | 
32 | CCc1cc(C(N)=O)ccc1-n1nc(C(C)C)c2c(-n3cnc(-c4cnn(C)c4)c3)ccnc21 | 3.72 µM (active) | 
33 | NS(=O)(=O)Oc1ccc2c3c(c(=O)oc2c1)CCCCC3 |  | inactive
34 | CC1=C(c2ccc(O)cc2)[C@H](c2ccc(OCCN3CCCCC3)cc2)Oc2cc(O)ccc21 | 18.6 µM (active) | 
35 | NC(=O)c1cccc2c(NC(CN3CCC3)c3ccc(Cl)c(C(F)(F)F)c3)ncnc12 (stereo not given) | 3.72 µM (active) | 
36 | CCN1C(=O)N2Cc3cc(OC)cc(OC)c3[C@@H](C)C=C2C12CCN(Cc1cc(C)cc(C)c1)CC2 | 18.6 µM (active) | 
37 | CCN1CCN(Cc2ccc(NC(=O)Nc3ccc(Oc4cc(NC)ncn4)cc3)cc2C(F)(F)F)CC1 | 3.32 µM (active) | 
38 | CCCCN(CCCC)C(=O)CN1C[C@H](c2ccc3c(c2)OCO3)[C@@H](C(=O)O)[C@@H]1c1ccc(OC)cc1 |  | inactive
39 | O=C(/C=C\n1cnc(-c2cc(C(F)(F)F)cc(C(F)(F)F)c2)n1)NNc1ccccn1 | 0.295 µM (active) | 
40 | CCN(CC)CCNC(=O)c1c(C)[nH]c(/C=C2/C(=O)Nc3ccc(-c4csc(-c5ccccc5)n4)cc32)c1C | 2.95 µM (active) | 
41 | C[C@@H]1CC(=O)Nc2cccc(-c3cnn(C(C)(C)C)c3)c2N1 |  | inactive
42 | Cc1c(CN2CCC(Nc3ncnc4sc(CC(F)(F)F)cc34)CC2)ccc2c1cc(C#N)n2Cc1cn[nH]c1 | 23.5 µM (active) | 
43 | CC(=O)c1cnc2ccc(-c3cc(Cl)c(O)c(Cl)c3)nc2c1NC1CCC(CN(C)C)CC1 (stereo not given) | 0.171 µM (active) | 
44 | O=c1sn(-c2cccc3ccccc23)c(=O)n1Cc1ccccc1 | 13.2 µM (active) | 
45 | Nc1ccc(/C=C/C(=O)NCc2cc3cc(-c4ccc(C(=O)N5CCC(F)(F)CC5)cc4)cc(-c4ccc(F)cc4)c3o2)cn1 | 0.372 µM (active) | 
46 | Cc1cn(CCN2CCN(c3ccccc3-c3cc(C#N)cc(C(=O)NCCCN4CCCC4)c3)CC2)c2ccccc12 | 10.5 µM (active) | 

Row | SMILES | AC50 | outcome
47 | CN(C)C1CCN(C(=O)c2ccc(NC(=O)Nc3ccc(-c4nc(N5CCOCC5)nc(N5CCOCC5)n4)cc3)cc2)CC1 | 0.833 µM (active) | 
48 | CCOC(=N)c1nc2ccc3ncnc(Nc4cc(F)c(F)cc4Cl)c3c2s1 | 16.6 µM (active) | 
49 | O=C(NOCCO)c1ccc2cncn2c1Nc1ccc(I)cc1F | 0.148 µM (active) | 
50 | Cn1nccc1Nc1nccc(-c2ccn([C@H](CO)c3ccc(Cl)c(F)c3)c(=O)c2)n1 | 10.5 µM (active) | 
51 | CCc1cc2c(c(OCC(F)(F)F)c(C(=O)NC3CCN(C(=O)CO)CC3)n2C)c(=O)n1CC(=O)c1ccccc1 |  | inactive
52 | O=C(NCc1ccc(S(=O)(=O)c2cccc(C(F)(F)F)c2)cc1)c1cnc2[nH]ncc2c1 | 0.0118 µM (active) | 
53 | C=C1C(=O)O[C@@H]2[C@H]3C(C)=CC[C@@]34O[C@@]4(C)CC[C@@H]12 | 11.8 µM (active) | 
54 | COc1cc(C(=O)O)ccc1NC(=O)[C@@H]1N[C@@H](CC(C)(C)C)[C@](C#N)(c2ccc(Cl)cc2F)[C@H]1c1cccc(Cl)c1F | 14.8 µM (active) | 
55 | CN1C/C=C/CCOc2cccc(c2)-c2ccnc(n2)Nc2cccc(c2)C1 | 0.132 µM (active) | 
56 | Nc1nc2cc(-c3ccc4ncc(C(=O)N5CCOCC5)n4c3)ccc2o1 | 14.8 µM (active) | 
57 | CNS(=O)(=O)Nc1nccc(Cc2c(C)c3ccc(Oc4ncccn4)cc3oc2=O)c1F | 1.18 µM (active) | 
58 | COc1ccc(-c2cc(C(O)C3CCCCN3)c3ccccc3n2)cc1 (stereo not given) | 16.6 µM (active) | 
59 | Cc1ccc(NC(=O)c2ccc3c(c2)OCCO3)cc1NC(=O)c1ccc2nc(OCCN3CCCC3)ccc2c1 | 0.229 µM (active) | 
60 | O=C(CCCc1ccc2cccnc2n1)NCc1cc(-c2ccc(F)c(C(F)(F)F)c2)no1 |  | inactive
61 | Cc1ccc(S(=O)(=O)Nc2cc(-c3ccc(C#N)s3)ccc2C)cc1 | 0.0525 µM (active) | 
62 | Nc1nc(N)c2nc(-c3cccc(Cl)c3)c(N)nc2n1 | 9.34 µM (active) | 
63 | O=c1cc(N2CCOCC2)oc2c(-c3ccc4c(c3)OCCO4)csc12 | 6.61 µM (active) | 
64 | COc1cc(OC)c(/C=C/S(=O)(=O)Cc2ccc(OC)c(OP(=O)(O)O)c2)c(OC)c1 | 0.0417 µM (active) | 
65 | Cc1cc(C(=O)Nc2cc(Nc3ccc4c(/C=C/c5ccccn5)n[nH]c4c3)ccc2F)n(C)n1 | 7.42 µM (active) | 
